The target in experiment [1] is Albumin (Bos taurus) (UniProt P02769). Put plainly: compounds binding labelled BSA control protein – biochemical, small-molecule microarray, Alexa647 label, 635/667 nm fluorescence, artefact control for SMM control protein annotation, profiling panel (AID 1118).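 Also: score merges 667 nm emission intensity and signal-to-noise per printed compound spot.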 The settings on record: BSA-A647 binding, fluorescence 635 nm, higher = more signal.
The nature of experiment [2]: probe aXIP binding to arrayed compounds – biochemical, NeuroSMM set, 635/667 nm fluorescence, primary screen (AID 1119).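 Also: probe is the protein aXip251-270 applied at 1 µg/mL to compound-printed slides; binding of probe to printed compounds measured as 667 nm fluorescence plus signal to noise.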 The settings on record: small-molecule microarray, higher = more signal, called active from +8 up or from −8 down.
Experiment [3] can be described thus: probe aNOTCH3 binding on compound microarray – biochemical, small-molecule microarray, 635/667 nm fluorescence, primary screen (AID 1120).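 Also: probe is a biotin-tagged antibody raised against NOTCH3 rather than NOTCH3 protein; score merges spot fluorescence near 667 nm with spot signal to noise.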 The settings on record: higher = more signal.
Experiment [4] is described as follows: probe aNOTCH2 binding on compound microarray – biochemical, small-molecule microarray, 635/667 nm fluorescence, primary screen (AID 1121).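 Also: score merges feature fluorescence read at 667 nm with its signal to noise.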 The settings on record: higher = more signal.
Experiment [5] addresses Carbonic anhydrase 2 (Homo sapiens) (UniProt P00918). Nature of the experiment: compounds binding carbonic anhydrase 2 – biochemical, small-molecule microarray, Alexa647-labelled CAII, profiling panel (AID 1122). The settings on record: CAII-A647 binding fluorescence, higher = more signal.
Experiment [6] is described as follows: COS7 lysate on small-molecule microarray, probe aHis, 635 nm (AID 1123).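 Also: z-score combines 667nm fluorescence intensity with signal-to-noise per printed compound spot.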 The settings on record: COS7 cell lysate, fluorescence, higher = more signal.
The nature of experiment [7]: probe aLAP1 signal on lysate-treated microarray – cell lysate, small-molecule microarray, COS7 lysate, primary screen (AID 1124).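 Also: lysate comes from COS7 cells expressing LAP1 and is applied at 0.3 µg/mL; score merges spot fluorescence near 667 nm with signal-to-noise over triplicate slides.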 The settings on record: probe aLAP1, fluorescence, higher = more signal.
For experiment [8], the system named is Sam68 (KHDRBS1). Put plainly: compounds binding KHDRBS1 protein – biochemical, small-molecule microarray, 635 nm fluorescence, primary screen (AID 1125).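 Also: score merges 667 nm channel intensity with signal to noise over triplicate slides.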 The settings on record: higher = more signal.
In experiment [9] the test system is Chordin-like protein 2 (CHRDL2). Put plainly: compounds binding chordin-like 2 – biochemical, small-molecule microarray, 635 nm fluorescence, primary screen (AID 1126).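 Also: printed compound slides probed with Chrdl2 protein at 4 µg/mL for 1 h at 4 C; score merges 667 nm emission intensity with signal to noise over three replicate slides.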 The settings on record: fluorescence 635 nm, higher = more signal.
Experiment [10] has as its target Concanavalin-A (Canavalia ensiformis) (UniProt P02866). Put plainly: compounds binding concanavalin A lectin – biochemical, small-molecule microarray, Alexa647 label, 635 nm, artefact control for SMM control protein annotation, primary screen (AID 1127).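 Also: z combines 667 nm emission intensity with signal-to-noise across three replicate slides.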 The settings on record: ConA-A647 binding fluorescence, higher = more signal.

Active and inactive are the calls of the source.

Sequence of Albumin (Bos taurus) (P02769 whole entry, looked up): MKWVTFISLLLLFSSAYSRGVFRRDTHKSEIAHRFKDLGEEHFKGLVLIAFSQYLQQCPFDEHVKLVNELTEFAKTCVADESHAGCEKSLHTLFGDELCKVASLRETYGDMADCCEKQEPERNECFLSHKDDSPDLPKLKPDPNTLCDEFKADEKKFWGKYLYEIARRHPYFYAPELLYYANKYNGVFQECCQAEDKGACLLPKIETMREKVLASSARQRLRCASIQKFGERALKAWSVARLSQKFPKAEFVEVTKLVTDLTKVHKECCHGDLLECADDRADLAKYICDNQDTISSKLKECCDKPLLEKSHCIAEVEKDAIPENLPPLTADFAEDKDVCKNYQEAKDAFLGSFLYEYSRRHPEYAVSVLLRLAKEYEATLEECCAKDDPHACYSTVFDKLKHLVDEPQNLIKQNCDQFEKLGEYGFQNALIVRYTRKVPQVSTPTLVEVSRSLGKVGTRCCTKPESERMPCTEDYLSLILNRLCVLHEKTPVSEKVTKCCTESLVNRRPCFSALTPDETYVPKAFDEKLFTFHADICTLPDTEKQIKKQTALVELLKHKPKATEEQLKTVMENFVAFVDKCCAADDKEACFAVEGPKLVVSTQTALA
Sequence of Concanavalin-A (Canavalia ensiformis) (P02866 whole entry, looked up): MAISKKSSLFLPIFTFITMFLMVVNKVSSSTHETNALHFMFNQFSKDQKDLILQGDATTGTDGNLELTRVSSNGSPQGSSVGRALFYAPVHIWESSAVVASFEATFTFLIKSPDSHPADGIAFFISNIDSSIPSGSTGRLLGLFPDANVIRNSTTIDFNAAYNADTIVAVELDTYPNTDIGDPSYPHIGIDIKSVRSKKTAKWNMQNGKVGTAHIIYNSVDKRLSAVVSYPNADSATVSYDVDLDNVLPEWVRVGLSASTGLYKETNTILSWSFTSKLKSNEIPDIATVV

In the case of `Cc1ccc(F)cc1S(=O)(=O)N[C@@H]1CCN(Cc2ccc(-c3ccccc3)cc2)C1`, the composite z-score in [1] is 0.413; in experiment [3], -0.126; in [4], -0.0598; in [5], 0.482; in [6], 0.249; in experiment [7], 0.625. In addition, the figures for the composite z-score in [8], in experiment [9] and in experiment [10] were 0.581, 0.776 and -0.0888, respectively. The composite Z-score in experiment [2] is -0.569 (inactive).
With `COc1ccc(C#Cc2ccc3c(c2)[C@]2(C(=O)N3)[C@H](C(=O)NC[C@H](O)c3ccccc3)[C@H]3C(=O)O[C@H](c4ccccc4)[C@H](c4ccccc4)N3[C@@H]2c2ccc(OCCO)cc2)cc1`, the composite z-score in experiment [1] was 0.265; in experiment [3], 0.196; in experiment [4], -0.125; in experiment [5] it was 0.357; in experiment [6], 1.97; in experiment [7], 0.635. For the same compound, the composite z-score in [8] came to 1.33; in experiment [9] it was 0.473; in experiment [10], 1.17. Besides, the composite Z-score in experiment [2] was 0.53 (inactive).
As for `CC(=O)NCCCC[C@@H]1NC(=O)[C@H]2C[C@@H](C(=O)NCCCCCC[N+](C)(C)C)[C@@H](c3cccc(OCCO)c3)N2C1=O`, the composite z-score in experiment [1] was 0.0306; in experiment [3], 0.15; in experiment [4], -0.106; in experiment [5] it was 0.607; in experiment [6], 1.19; in experiment [7] it was -0.165. The results for the composite z-score in [8], in experiment [9] and in experiment [10] were 1.04, 1.45 and 0.904, respectively. Besides, in experiment [2], the composite Z-score was 0.526 (inactive).
For `CC(C)(C)N1CC=CC23O[C@@H]4C=CCOC(=O)[C@@H]4[C@H]2C(=O)N(CCCCCO)[C@@H]3C1=O` (stereo not given in full), the composite z-score is 0.485 in experiment [1]; -0.406 in experiment [3]; -0.229 in [4]; 0.82 in experiment [5]; 0.121 in experiment [6]; 1.25 in [7]. In addition, the results for the composite z-score in [8], in [9] and in experiment [10] were -0.87, -0.612 and -2.63, respectively. For the same compound, the composite Z-score in experiment [2] is 1.1 (inactive).
In the case of `CCCCC(CC)C(O)C1C=CC2C(=O)N(c3ccccc3)C(=O)C2N1Nc1ccccc1` (stereo not given), the composite z-score in [1] is 0.83; in experiment [3], 0.206; in experiment [4] it was -0.122; in experiment [5] it was 0.665; in experiment [6] it was 2.28; in experiment [7] it was 0.297. Further, the values for the composite z-score in experiment [8], in [9] and in [10] were 0.883, -0.804 and 0.964, respectively. Besides, in experiment [2], the composite Z-score was 0.392 (inactive).
Turning to `C=C[C@H](COC(C)=O)N(Cc1ccc(OC(C)=O)c(OC)c1)S(=O)(=O)c1ccc(Br)cc1`, the composite z-score in [1] turned out to be 0.777; in [3], 0.223; in experiment [4], 0.272; in [5], 0.512; in experiment [6], 0.987; in [7], 0.509. Also, the composite z-score in [8] was 0.988; in [9] it was 0.771; in experiment [10], 1.04. Further, in experiment [2], the composite Z-score is 0.365 (inactive).
`C=C[C@H](C)[C@@H](O)c1ccc(O)c2ccccc12`: the composite z-score was 0.841 in [1]; -0.191 in experiment [3]; 0.291 in experiment [4]; 0.493 in experiment [5]; 0.165 in experiment [6]; 0.361 in [7]. The composite z-score is -0.49 in [8], 0.866 in experiment [9] and -1.04 in experiment [10]. In addition, in [2], the composite Z-score was 0.681 (inactive).
As to `CCOC(=O)C[C@H]1[C@H](OC(=O)Cc2ccc3c(c2)OCO3)[C@@H](NC(=O)c2ccc(-c3ccccc3)cc2)c2cc(OCCCO)ccc2N1C(=O)c1ccccc1`, the composite z-score in experiment [1] was 0.731; in experiment [3] it was 0.0316; in [4], -0.0649; in experiment [5], 0.364; in experiment [6], 0.341; in experiment [7], -0.202. In addition, the composite z-score in experiment [8] amounted to 0.792; in [9] it was 0.379; in experiment [10], 0.645. In addition, the composite Z-score in experiment [2] was 0.133 (inactive).
Take `CC(C)c1ccc(NN2C(C(O)c3cccc(O)c3)C=CC3C(=O)N(c4ccccc4)C(=O)C32)cc1` (stereo not given): the composite z-score in experiment [1] came to 1; in experiment [3], 0.374; in [4], 0.0572; in experiment [5] it was 0.798; in experiment [6], 2.53; in [7], 0.279. Further, the composite z-score in [8] was 1.35; in experiment [9], -0.678; in experiment [10], 1.14. The composite Z-score in experiment [2] was 1 (inactive).
Regarding `Cc1cc(C)cc(N2C(=O)CS(=O)(=O)C2c2cccc([N+](=O)[O-])c2)c1` (stereo not given), the composite z-score in experiment [1] is 0.785; in experiment [3], 0.799; in [4] it was 0.189; in experiment [5], 0.547; in experiment [6], 1.73; in [7] it was 1.36. For the same compound, the results for the composite z-score in [8], in experiment [9] and in [10] were 0.828, 0.433 and 0.989, respectively. In experiment [2], the composite Z-score was 1.97 (inactive).
For `COCCOC(=O)N1C(=O)[C@@]2(c3cc(C#CCC(C(=O)OC)C(=O)OC)ccc31)[C@H](c1ccccc1OCCO)N1[C@H](c3ccccc3)[C@H](c3ccccc3)OC(=O)[C@H]1[C@@H]2C(=O)N1CCc2cc(OC)c(OC)cc2C1`, the composite z-score is 0.534 in experiment [1]; 0.134 in experiment [3]; -0.16 in [4]; 0.45 in experiment [5]; 0.833 in experiment [6]; 0.211 in experiment [7]. Moreover, the values for the composite z-score in experiment [8], in [9] and in experiment [10] were 1.29, 0.787 and 1.16, respectively. Further, in experiment [2], the composite Z-score is 0.405 (inactive).
As to `C=CCNC(=O)[C@@H]1[C@H]2C(=O)O[C@H](c3ccccc3)[C@H](c3ccccc3)N2[C@H](c2ccc(OCCO)cc2)[C@@]12C(=O)Nc1ccccc12`, the composite z-score is 0.507 in experiment [1]; 0.0773 in [3]; -0.157 in experiment [4]; 0.692 in experiment [5]; 1.91 in experiment [6]; 0.262 in experiment [7]. Besides, the values for the composite z-score in experiment [8], in [9] and in [10] were 1.29, 0.228 and 1.11, respectively. In experiment [2], the composite Z-score was -0.551 (inactive).
For the compound `COCCCNC(=O)[C@@]1(c2ccc([N+](=O)[O-])cc2)CC(=O)N(CC23CC4CC(CC(C4)C2)C3)[C@@H]1c1ccc(CO)cc1`, the composite z-score in experiment [1] is 0.197; in [3] it was 0.204; in [4] it was -0.117; in [5], 0.43; in experiment [6], 0.726; in [7] it was 0.375. For the same compound, the results for the composite z-score in experiment [8], in experiment [9] and in experiment [10] were 1.28, 0.556 and 1.08, respectively. In addition, in [2], the composite Z-score was 0.324 (inactive).
`C=CCNC(=O)[C@H]1[C@@H]2C(=O)O[C@@H](c3ccccc3)[C@@H](c3ccccc3)N2[C@@H](c2ccc(O)cc2)[C@]12C(=O)N(C(=O)OCCOC)c1ccc(C#CCCO)cc12`: the composite z-score was 0.534 in [1]; -0.155 in experiment [3]; -0.0942 in experiment [4]; 0.701 in experiment [5]; 2.1 in experiment [6]; 0.881 in experiment [7]. The composite z-score in experiment [8] is 1.08; in experiment [9] it was -0.445; in experiment [10] it was 0.903. In experiment [2], the composite Z-score is -0.228 (inactive).
As for `C=CC[C@@H](OC(=O)Nc1ccc(OC)cc1)c1ccc(O)c2ccccc12`, the composite z-score in [1] is 0.32; in experiment [3], 0.278; in [4], -0.133; in experiment [5], 0.349; in experiment [6] it was 1.53; in experiment [7], -0.09. For the same compound, the composite z-score was found to be 1.3 in experiment [8], 1.34 in [9] and 0.913 in experiment [10]. The composite Z-score in [2] is 0.786 (inactive).
As for `COc1ccc([Si](C)(C)[C@H]2[C@H](CC(=O)N(CCO)Cc3ccccc3)O[C@@]3(C(=O)N(Cc4cccc(N5CCC5=O)c4)c4ccccc43)[C@@H]2C)cc1`, the composite z-score was 0.378 in [1]; -0.0802 in experiment [3]; -0.154 in [4]; 0.454 in experiment [5]; 1.12 in [6]; 0.782 in experiment [7]. Besides, the composite z-score in experiment [8] came to 1.01; in experiment [9], 1.1; in experiment [10] it was 1.11. Besides, in [2], the composite Z-score was 4.59 (inactive).

(Values after PubChem BioAssay.)
